The whole screen tested about 1,300 compounds, of which about 270 (21%) were called active. These entries were drawn from the full list. Entries with a potency or affinity are not part of this list. A number with no mark means an inactive call.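 Rule for the calls: active = dose-dependent rise or fall in viability, either side of zero, with half-maximal concentration at or below a set limit; inconclusive = flat curve at 30 to 70% viability loss, or poor fit; inactive = flat within 30% either way, or potency beyond limit.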
Assay: proliferation inhibition in MITF-low A375 cells – cell-based, cherry-pick samples, set 2, counter-screen for MITF modulator project, dose response (AID 540335);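 note: A375 human melanoma cells which do not depend on MITF; 0% = median of neutral control wells and 100% = double that signal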
Conditions: CellTiter-Glo ATP luminescence, 24 h; series mostly up to 35 µM; activity change, negative = decreased viability: at the top concentration

| SMILES | activity change, negative = decreased viability |
| --- | --- |
| CN(C(=O)/C=C/c1ccc([N+](=O)[O-])s1)c1ccccc1 | -12.6% |
| Cc1scc(C(=O)N/N=C/c2ccc([N+](=O)[O-])o2)c1C | -10.2% |
| CCCCCCN1C=CC(=C2C(=O)c3ccccc3C2=O)C=C1 | -11.3% |
| O=C1CN(C(=O)Cn2ncc(Cl)c(Cl)c2=O)c2ccccc2N1 | 36.1% |
| Cc1ccc(C(=O)N/N=C/c2ccc([N+](=O)[O-])s2)cc1 | -10.8% |
| Cc1ccc(C)c(C(=O)Cn2ncc(Cl)c(Cl)c2=O)c1 | 78.1% |
| C=CCNc1nc(-c2ccccn2)nnc1-c1ccccc1 | -21.7% |
| Clc1cccc(-c2nc(-c3ccccn3)no2)c1 | -22.9% |
| O=C(Nc1ccc(S(=O)(=O)N2CCCCCC2)cc1)c1[nH]ncc1[N+](=O)[O-] | -21% |
| O=C(O)c1ccc(N/N=C/c2ccc(OC(=O)c3cccc(Cl)c3)cc2)cc1 | 1.31% |
| CC(C)CC(=O)NC(c1cccs1)c1ccc2cccnc2c1O (stereo not given) | -35.5% |
| O=C(CCl)Nc1ccc(Sc2ccc(NC(=O)CCl)cc2)cc1 | 75.1% |
| COc1ccccc1-c1nc(-c2ccc(C)nc2OC)no1 | 10.9% |
| COc1ccccc1-c1nnc(-c2ccc(C)cc2)o1 | 7.71% |
| Cn1c(SC2=CS(=O)(=O)c3ccccc32)nc2ccccc21 | -10.8% |
| CCN1CCc2c(sc(NC(=O)c3ccc(S(=O)(=O)N4CCCCCC4)cc3)c2C(=O)NC)C1 | -9.09% |
| CC1(C)CC(NC(=O)c2ccc(Cl)c(S(=O)(=O)N(Cc3ccccc3)c3ccccc3)c2)CC(C)(C)N1 | -56.2% |
| COc1ccc(C(C(=O)NC2CCCCC2)N(C(=O)CCl)c2ccc(OC)cc2)cc1 (stereo not given) | -7.56% |
| C#CC(=O)N(c1ccc(OC)cc1OC)C(C(=O)NC1CCCC1)c1cccs1 (stereo not given) | -6.23% |
| C(#Cc1ccccc1)C[N+]1(CC#Cc2cccc3ccccc23)CCCC1 | -24.6% |
| CCOc1ccc2nc(C)cc(Nc3cccc([N+](=O)[O-])c3)c2c1 | -48.8% |
| CC(=O)OCCNc1cc(Sc2nc3ccccc3[nH]2)c2nonc2c1[N+](=O)[O-] | 1.78% |
| O=C(Nc1cc(-c2nc3ncccc3o2)ccc1Cl)c1ccc([N+](=O)[O-])o1 | -5.78% |
| O=C(O)c1cccc(N/N=C/c2ccc(OC(F)(F)F)cc2)c1 | 14.9% |
| O=C(Cn1ncc(Cl)c(Cl)c1=O)NCC1CCCCC1 | -26.7% |
| O=C(CSc1ccccn1)c1ccc2c(c1)OCO2 | 9.9% |
| COc1ccc(C(=O)/C=C(\C)Nc2ccc3c(c2)OCO3)cc1 | 0.308% |
| Cc1cc(C(=O)CN2C(=O)c3ccccc3S2(=O)=O)c(C)n1-c1ccccc1 | 6.79% |
| Cc1cccnc1NC(=O)NC(=O)c1ccc(C(C)(C)C)s1 | 3.2% |
| COc1ccc(CCn2c(=S)[nH]c3cc(C(=O)NCc4ccco4)ccc3c2=O)cc1OC | -33.1% |
